Screens (PubChem)
Hits are enriched below; roughly 6.4% of the tested compounds scored in any of these assays.
VP16 counter: VP16 counterscreen qHTS for inhibitors of ROR gamma transcriptional activity. AID 2546, 2010. Drosophila S2 Gal4-VP16 UAS-luciferase, luminescence, 20 h. Potency, µM (highest dose often 53.6 µM), usual class: inhibitors. 3.5% of 310,000 active;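 further: Gal4-VP16 expression switched on by copper sulfate through the metallothionein promoter; nearly all actives have a fitted effect of over 50% in size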
RORgamma inh: qHTS for inhibitors of ROR gamma transcriptional activity; Nuclear receptor ROR-gamma (Mus musculus), P51450; Drosophila S2 Gal4-RORgamma UAS-luciferase reporter, 20 h; 5.4% of 310,000 active; Potency, µM (titrated, usually from 53.6 µM), hits mostly inhibitors; further: nearly all actives have a fitted effect of over 60% in size
Target sequence (P51450 whole entry, looked up, the tested form may be a part): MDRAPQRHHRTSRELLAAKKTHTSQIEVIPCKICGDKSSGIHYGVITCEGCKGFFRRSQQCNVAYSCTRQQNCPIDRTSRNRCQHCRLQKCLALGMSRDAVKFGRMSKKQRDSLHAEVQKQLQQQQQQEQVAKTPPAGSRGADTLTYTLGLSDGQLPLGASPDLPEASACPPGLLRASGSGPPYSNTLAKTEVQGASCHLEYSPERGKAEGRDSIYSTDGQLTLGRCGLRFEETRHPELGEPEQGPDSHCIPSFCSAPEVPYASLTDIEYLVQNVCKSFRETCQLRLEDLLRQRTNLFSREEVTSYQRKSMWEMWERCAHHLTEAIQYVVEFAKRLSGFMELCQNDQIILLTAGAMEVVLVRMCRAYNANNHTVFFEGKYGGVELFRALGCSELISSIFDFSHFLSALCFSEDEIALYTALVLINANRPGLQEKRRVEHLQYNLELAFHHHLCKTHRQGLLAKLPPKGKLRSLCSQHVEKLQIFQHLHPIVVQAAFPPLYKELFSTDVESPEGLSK
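Compounds are pin-transferred onto Drosophila Schneider cells expressing a copper-inducible Gal4–ROR gamma transactivation domain fusion. After 1 hr, copper sulfate is added to 700 uM final; luciferase is read 20 hr later.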
KinaseGlo FLuc: Counterscreen for Luciferase (Kinase-Glo TM) Inhibition. Kinase-Glo luciferase, ATP luminescence, 8 min. Luciferin 4-monooxygenase (Photuris pensylvanica), Q27757. 0.28% of 200,000 active. Potency, µM (series often up to 38.3 µM), most hits filed as inhibitors; further: nearly all actives have a fitted effect of over 60% in size
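Compound is pinned into ATP-containing buffer (10 uM ATP, imidazole pH 7.2, 7 mM MgCl2). Kinase-Glo luciferase reagent is then added. Light output is recorded following an 8-min room-temperature incubation.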
Numbers stand for hits; n = inactive; u = inconclusive; x = no result given; [ ] = another dose, or the depositor's remark. The call rests on the fitted dose curve; in most records, active means well fitted curve in the direction sought with a large enough effect; inconclusive means small, poorly fitted or top-dose-only effect, or another doubt; inactive means no such curve, though single readings can be large; an effect the other way counts as inactive or inconclusive.

SMILES	VP16 counter	RORgamma inh	KinaseGlo FLuc
S=C(NCc1ccccc1)NCc1cccc(CNC(=S)NCc2ccccc2)c1	n	n[10 µM]	n
CCSc1nc2ccc(N3C(=O)C4C5C=CC(C5)C4C3=O)cc2s1 (stereo not given)	n	u	n
COc1ccc(CCNC(=S)NC(=O)c2ccc(Br)cc2)cc1OC	u	13µM	n
Clc1ccc(/C=N/NC2=Nc3cccc4cccc2c34)cc1	14µM	2µM	n
CNC(=O)c1[nH]cnc1C(=O)N[C@@H](C)C(=O)OCc1ccccc1	n	n	x
O=C1[C@H]2[C@H]3[C@H](O)[C@H](O)C/C(=N/OC[C@@H](O)COCc4ccco4)[C@@H]3CC[C@@H]2C(=O)N1Cc1ccc2c(c1)OCO2	n[10 µM]	n[10 µM]	x
Cn1c(N=Nc2ccccc2)nc2ccccc21	1.3µM	0.71µM	0.89µM
Cc1ccc2c(Cl)cc(Cl)c(OCC(=O)Nc3ccc(C)c(S(=O)(=O)N(C)C)c3)c2n1	7.08µM	7.08µM	n
Cc1ccc(C2=Nc3ccccc3S[C@@H](c3cccc([N+](=O)[O-])c3)C2)cc1	x	x	n[7.66 µM]
CC1=NN(C(N)=S)C(=O)C1N=Nc1ccc(O)cc1 (stereo not given)	u	4µM	n
CC1CN(C)CCC1OC(=O)c1ccccc1 (stereo not given)	n	n	x
C/C(=N\NC(=O)C(=O)Nc1ccc(C)c(Cl)c1)c1ccncc1	u	u	n
COc1ccc(NC(=S)N(CCc2ccc(OC)c(OC)c2)Cc2ccccn2)cc1	n	u	n
COc1ccc(NC(=O)Cn2nnc(C(=O)NCc3cccs3)c2N)cc1Cl	n	n	x
Cc1ccc(NC(=O)COC(=O)c2ccco2)cc1	n	n	n
O=C1/C(=C/c2cccnc2)SC(=S)N1CC1CCCO1 (stereo not given)	n	10µM	n
COc1ccc(CNC(=O)c2ccc(Cn3nc(C)c([N+](=O)[O-])c3C)o2)cc1	5.01µM	5.62µM	n
CCN(C(=O)c1ccc(C)c(Br)c1)c1ccccc1	n	n	n
O=C(O)CSCC(=O)N1CCN(c2nc3cc(Cl)ccc3s2)CC1	n	n	x
Cc1cccc(NC(=O)/C=C/c2cccs2)n1	22.4µM	u	12.6µM
S=C(Nc1ccc(OCc2ccccc2)cc1)Nc1cccc(Cl)c1Cl	n	u	n
C/C(=C\C[Si](C)(C)C)CC[C@H](O)C1=CCCCC1=O	n	n	n
COc1ccccc1NC(=O)CSCc1ccc([N+](=O)[O-])cc1	n	n	n
Nc1c(S(=O)(=O)c2ccccc2)cnc2c(-c3ccc(F)cc3)cnn12	10µM	4.47µM	n
FC(F)(F)c1cccc(/C=N/NC(=S)NC2CCCCC2)c1	6.31µM	0.562µM	n
SMILES	VP16 counter	RORgamma inh	KinaseGlo FLuc
O=C(CCl)N(C/C=C/c1ccccc1)c1ccc2c(c1)OCCO2	u	13µM	n
Nc1nonc1-n1nnc(C(=O)N/N=C/c2ccccc2Cl)c1-c1ccccc1	n	n	x
COc1cc(/C=C(\C#N)C(N)=O)ccc1OS(=O)(=O)c1ccc(C)cc1	u	n	n
Cc1ccc(Cn2ncc3c(N4CCN(C5CCCC5)CC4)ncnc32)cc1	n	n	n
Cc1ccccc1NC(=O)c1ccccn1	n	n	x
O=C(N/N=C/c1cccc(O)c1)c1cc(C2CC2)nc2ccccc12	n	n	x
Cc1cccc(/C=N/NC(=O)CN2CCCCCCC2)c1	n	n	n
O=C(Cn1cncn1)N/N=C/c1cc([N+](=O)[O-])ccc1O	n	8.91µM	x
CC1CC(C)CN(C(=O)CCNC(=O)c2ccccc2Cl)C1 (stereo not given)	u	16µM	x
O=C(NCc1ccccc1)c1cccnc1Sc1ccccc1	n	n	x
CCCCNC(=S)NNC(=O)c1ccco1	u	13µM	n
S=C(NCc1ccco1)N1CCN(c2nc(-c3ccc(Cl)cc3)cs2)CC1	u	11.2µM	n
CC1=CC(C)(C)NC(=S)N1c1cccc2ccccc12	5µM	u	n
Cc1ccsc1/C=N/n1cnnc1	n	n	x
COc1ccc(/C=C/C2=CC(C)(C)NC(=S)N2)cc1OC	n	3.2µM	n
O=[N+]([O-])c1ccccc1/C=C/CN1CCN(Cc2ccc3c(c2)OCO3)CC1	n	u	x
NC(=O)N/N=C1\c2ccccc2-c2c(C(N)=O)cccc21	n	n	x
Cc1nn(C)c(C)c1CN(Cc1nc(CCC(C)C)no1)C(C)C	4µM	7.1µM	n
COc1ccc(C2=Nn3c(nnc3-c3ccc(OC)c(OC)c3)SC2)cc1	n	n	x
COc1ccc(N2CCN(C(=O)CSc3nnc4c(C)cc5ccccc5n34)CC2)cc1	n	n[10 µM]	n
CCOC(=O)c1cnc(-n2nc(C)cc2C)nc1NNc1nc(C)cc(C)n1	u	4µM	x
COc1cc(CN(C)CC2CCCN(CCc3ccccc3F)C2)cc(Cl)c1OC (stereo not given)	n	n	x
COC(=O)c1ccc(OC(=O)c2ccccn2)cc1	n	n	n
O=C1C2CCCN2C(c2ccccc2)N1c1nccs1 (stereo not given)	n	5.6µM	n
CCOC(=O)N1CCC(NC(=O)CC2C(=O)NCCN2Cc2ccccc2F)CC1 (stereo not given)	n	n	x
SMILES	VP16 counter	RORgamma inh	KinaseGlo FLuc
COc1cc([N+](=O)[O-])ccc1NC(=O)CSc1nncn1-c1cccnc1	n	n	x
O=C(O)c1cc(-c2ccc(/C=C3\NC(=O)N(c4ccccc4)C3=O)o2)ccc1Cl	n	n	x
COc1ccc(N2CC(C(=O)Nc3ccc(S(=O)(=O)N4CCCCC4)cc3)CC2=O)cc1 (stereo not given)	n	u	x
CCSc1nc2ccccc2c(=O)n1C1CCOC(C)(C)C1 (stereo not given)	n	n	n
Cc1ccc(C(=O)N2CCN(CCNC(=O)C(=O)NCc3ccc(Cl)cc3)CC2)cc1	n	n	x
O=C(O)CCc1nn2c3ccccc3nc2n(Cc2ccccc2)c1=O	n	n	n
C/C(=N\NC(=O)CO/N=C(\C)c1cccs1)c1ccc(N)cc1	n	n	x
Cn1c(=O)c2c(nc(NCc3ccco3)n2C)n(C)c1=O	n	n	n
N#CC1=C(SCC(=O)NC2CC2)NC(=O)C(C#N)C12CCCCC2 (stereo not given)	n	n	n
Cc1ccc(Cl)cc1NC(=S)N(CCCN1CCOCC1)Cc1ccccn1	n	n	n
CCOc1ccc(N=C2NC(=O)C(CC(=O)Nc3ccc(OC)cc3)S2)cc1 (stereo not given)	n	n	n
COCC(=O)Nc1nc2n(n1)C(c1ccccc1)CC(c1ccc(OC)cc1)N2 (stereo not given)	n	n	n
COc1cc2c(cc1NC(=S)Nc1cccc(C(F)(F)F)c1)oc1ccccc12	u	u	n
CCCn1c(NC(=O)C2CCN(C(=O)c3ccc(F)cc3)CC2)nc2ccccc21	8.91µM	7.08µM	x
COc1ccc(-n2c(-c3cc(-c4ccccc4)sc3N)n[nH]c2=S)cc1	u	2.51µM	x
O=C(NNC(=O)C1CC1c1ccccc1)c1cccc([N+](=O)[O-])c1 (stereo not given)	n	n	n
CNC(=S)N/N=C(\C)c1ccc2c(c1)OCCO2	8.91µM	2.82µM	n
COc1ccc(C2NN=C(c3ccc(C)cc3)S2)cc1 (stereo not given)	7.1µM	u	x
CCCCCCCn1c(=O)c(C(=O)OC)c(N)c2ccccc21	1.3µM	1.8µM	x
COc1ccccc1-c1cn[nH]c(=S)n1	u	8.9µM	n
O=C(CN(Cc1ccco1)C(=O)CNS(=O)(=O)c1ccc(F)cc1)NCc1ccccc1	n	n	x
Cc1ccc(C)c(NC(=S)NC23CN4CN(CN(C4)C2)C3)c1	n	n	n
CC1(C)COC(c2cccn2Cc2ccc(F)cc2Cl)=N1	n	u	n
COc1ccc(Cl)cc1NC(=S)NCCN1CCOCC1	n	n	n
CCOC(=O)N1CCC(N(CCN(C)C)C(=S)Nc2cccc(Cl)c2)CC1	n[10 µM]	n	n
